According to PubChem BioAssay (EPA / NIEHS):
Calls of active or inactive are those of the source. The calls were made as follows: active = hit-call score of the fitted dose curve at least 0.9, where 1 is the maximum; inactive = score below 0.9.

Legend:
[1] = read-out: Human Leukocyte Antigen - DR isotype (HLADR), HLA-DRA (gene 3122); assay: BSK_BE3C_HLADR: BioMAP Diversity Plus: BE3C Assay for Human Leukocyte Antigen - DR isotype (HLADR) Biomarker Activity (AID 2283032); settings: primary human bronchial epithelial cells; actives raise or lower the signal
In short: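 Human primary bronchial epithelial cells in the BE3C system were exposed to chemicals for 24 h, after which HLA-DR levels were quantified by ELISA. Activity was fitted bidirectionally, gain or loss of signal, against DMSO as negative control and baseline.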

[2] = read-out: Interferon-gamma inducible Protein 10 (IP10), CXCL10 (gene 3627); assay: BSK_BE3C_IP10: BioMAP Diversity Plus: BE3C Assay for Interferon-gamma inducible Protein 10 (IP10) Biomarker Activity (AID 2283034); settings: primary human bronchial epithelial cells; actives raise or lower the signal
In short: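 Human primary bronchial epithelial cells were exposed to chemicals for 24 hours, after which IP-10 levels were measured by ELISA. Data were fitted bidirectionally against DMSO, which served as the negative control and activity baseline.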

[3] = read-out: Monokine induced gamma interferon (MIG), CXCL9 (gene 4283); assay: BSK_BE3C_MIG: BioMAP Diversity Plus: BE3C Assay for Monokine induced gamma interferon (MIG) Biomarker Activity (AID 2283035); settings: primary human bronchial epithelial cells; actives raise or lower the signal
In short: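 MIG level was determined by ELISA after 24 h chemical treatment of primary human bronchial epithelial cells. Values were fitted bidirectionally with DMSO as the negative control and activity baseline.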

[4] = read-out: Transforming growth factor beta 1 (TGFb1), TGFB1 (gene 7040); assay: BSK_BE3C_TGFb1: BioMAP Diversity Plus: BE3C Assay for Transforming growth factor beta 1 (TGFb1) Biomarker Activity (AID 2283036); settings: primary human bronchial epithelial cells; actives raise or lower the signal
In short: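 Human primary bronchial epithelial cells (BE3C system) were dosed with chemical and TGF-b1 levels measured by ELISA at 24 h. Activity was fitted bidirectionally relative to DMSO negative control as baseline.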

[5] = read-out: Plasminogen activator inhibitor-1 (PAI1), SERPINE1 (gene 5054); assay: BSK_BE3C_PAI1: BioMAP Diversity Plus: BE3C Assay for Plasminogen activator inhibitor-1 (PAI1) Biomarker Activity (AID 2283037); settings: primary human bronchial epithelial cells; actives raise or lower the signal
In short: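 Human primary bronchial epithelial cells were exposed to chemical for 24 h, then PAI-1 was quantified by ELISA. Activity was fitted bidirectionally relative to the DMSO negative control baseline.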

[6] = read-out: urokinase plasminogen activator (uPA), PLAU (gene 5328); assay: BSK_BE3C_uPA: BioMAP Diversity Plus: BE3C Assay for urokinase plasminogen activator (uPA) Biomarker Activity (AID 2283038); settings: primary human bronchial epithelial cells; actives raise or lower the signal
In short: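 ELISA read-out of uPA in human lung primary bronchial epithelial cultures, 24 h post-dosing. Gain or loss of signal fitted bidirectionally relative to DMSO baseline; cytotoxicity checked in parallel cultures via SRB total protein stain.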

[7] = read-out: Urokinase-type plasminogen activator receptor (uPAR), PLAUR (gene 5329); assay: BSK_BE3C_uPAR: BioMAP Diversity Plus: BE3C Assay for Urokinase-type plasminogen activator receptor (uPAR) Biomarker Activity (AID 2283039); settings: primary human bronchial epithelial cells; actives raise or lower the signal
In short: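 Primary human bronchial epithelial cells were dosed with chemical and harvested 24 h later; uPAR was quantified by ELISA. Activity was fitted bidirectionally against DMSO as negative control and baseline.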

[8] = read-out: Interleukin-6 (IL6), IL6 (gene 3569); assay: BSK_CASM3C_IL6: BioMAP Diversity Plus: CASM3C Assay for Interleukin-6 (IL6) Biomarker Activity for (AID 2283040); settings: primary human coronary artery smooth muscle cells; actives raise or lower the signal
[9] = read-out: Tissue plasminogen activator (tPA), PLAT (gene 5327); assay: BSK_BE3C_tPA: BioMAP Diversity Plus: BE3C Assay for Tissue plasminogen activator (tPA) Biomarker Activity (AID 2283041); settings: primary human bronchial epithelial cells; actives raise or lower the signal
In short: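 Human primary bronchial epithelial cells were dosed with chemical and tPA biomarker levels measured by ELISA 24 hours later. Activity was fitted bidirectionally against DMSO as negative control and baseline.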

[10] = read-out: Interleukin-8 (IL8), CXCL8 (gene 3576); assay: BSK_CASM3C_IL8: BioMAP Diversity Plus: CASM3C Assay for Interleukin-8 (IL8) Biomarker Activity (AID 2283042); settings: primary human coronary artery smooth muscle cells; actives raise or lower the signal;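 also: IL-8 protein level quantified by ELISA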
[11] = read-out: Human Leukocyte Antigen - DR isotype (HLADR), HLA-DRA (gene 3122); assay: BSK_CASM3C_HLADR: BioMAP Diversity Plus: CASM3C Assay for Human Leukocyte Antigen - DR isotype (HLADR) Biomarker Activity (AID 2283043); settings: primary human coronary artery smooth muscle cells; actives raise or lower the signal;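 also: cell-surface HLA-DR protein level quantified by ELISA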
[12] = read-out: Macrophage colony-stimulating factor (MCSF), CSF1 (gene 1435); assay: BSK_CASM3C_MCSF: BioMAP Diversity Plus: CASM3C Assay for Macrophage colony-stimulating factor (MCSF) Biomarker Activity (AID 2283044); settings: primary human coronary artery smooth muscle cells; actives raise or lower the signal;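 also: M-CSF protein amount quantified by ELISA after 24 h exposure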
[13] = read-out: Low-density lipoprotein receptor (LDLR), LDLR (gene 3949); assay: BSK_CASM3C_LDLR: BioMAP Diversity Plus: CASM3C Assay for Low-density lipoprotein receptor (LDLR) Biomarker Activity (AID 2283045); settings: primary human coronary artery smooth muscle cells; actives raise or lower the signal;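 also: LDLR protein level on the cell surface quantified by ELISA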
[14] = read-out: Monocyte Chemoattractant Protein-1 (MCP1), CCL2 (gene 6347); assay: BSK_CASM3C_MCP1: BioMAP Diversity Plus: CASM3C Assay for Monocyte Chemoattractant Protein-1 (MCP1) Biomarker Activity (AID 2283046); settings: primary human coronary artery smooth muscle cells; actives raise or lower the signal;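 also: MCP-1 level quantified by ELISA 24 h after dosing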
[15] = BSK_CASM3C_Proliferation: Cell Proliferation Assessment in the BioMAP Diversity Plus: CASM3C Assay (AID 2283047); settings: primary human coronary artery smooth muscle cells;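 also: sulforhodamine B total protein stain as relative cell number at 560 nm; sub-confluent cells exposed 48 h before staining; fitted both ways against DMSO so gain or loss of cell number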
[16] = read-out: Monokine induced gamma interferon (MIG), CXCL9 (gene 4283); assay: BSK_CASM3C_MIG: BioMAP Diversity Plus: CASM3C Assay for Monokine induced gamma interferon (MIG) Biomarker Activity (AID 2283048); settings: primary human coronary artery smooth muscle cells; actives raise or lower the signal;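 also: MIG protein level measured by ELISA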
[17] = read-out: serum amyloid A (SAA), SAA1 (gene 6288); assay: BSK_CASM3C_SAA: BioMAP Diversity Plus: CASM3C Assay for serum amyloid A (SAA) Biomarker Activity (AID 2283049); settings: primary human coronary artery smooth muscle cells; actives raise or lower the signal;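 also: SAA protein level quantified by ELISA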
[18] = BSK_CASM3C_SRB: Viability Assessment in the BioMAP Diversity Plus: CASM3C Assay (AID 2283050); settings: primary human coronary artery smooth muscle cells;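 also: total protein by SRB staining as cytotoxicity measure in parallel cultures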
[19] = read-out: Thrombomodulin, THBD (gene 7056); assay: BSK_CASM3C_Thrombomodulin: BioMAP Diversity Plus: CASM3C Assay for Thrombomodulin Biomarker Activity (AID 2283051); settings: primary human coronary artery smooth muscle cells; actives raise or lower the signal;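 also: thrombomodulin protein level measured by ELISA 24 h after dosing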

Measured: AC50

Nc1nc(Cl)nc2c1ncn2[C@H]1C[C@H](O)[C@@H](CO)O1
active: [15] 0.54 µM
inactive: all other assays above

CCN(CC)CCOc1ccc(C(=C(Cl)c2ccccc2)c2ccccc2)cc1
inactive: [19]
active: [1] 15.2 µM | [2] 15.3 µM | [3] 25.7 µM | [4] 16.1 µM | [6] 26 µM | [7] 26.3 µM | [8] 31.6 µM | [9] 11.1 µM | [10] 32 µM | [11] 23.9 µM | [12] 26.2 µM | [13] 30.6 µM | [14] 33 µM | [15] 15 µM | [16] 31.5 µM | [17] 25.9 µM | [18] 28 µM

CC(=O)O[C@]1(C(C)=O)CC[C@H]2[C@@H]3C=C(Cl)C4=CC(=O)[C@@H]5C[C@@H]5[C@]4(C)[C@H]3CC[C@@]21C
active: [1] 19.3 µM | [2] 33.4 µM | [3] 31 µM | [4] 31.5 µM | [5] 20 µM | [6] 38.2 µM | [7] 32.4 µM | [9] 34.9 µM
not listed: [17]
inactive: all other assays above

Nc1nc(=S)c2[nH]cnc2[nH]1
active: [13] 3.72 µM | [15] 4.67 µM
not listed: [5]
inactive: all other assays above

CC1(C)C(=O)NC(=O)N1CO
not listed: [5]
inactive: all other assays above

O=C(Oc1ccccc1)c1cccc(C(=O)Oc2ccccc2)c1
not listed: [5]
inactive: all other assays above

CC1=C(C)S(=O)(=O)CCS1(=O)=O
not listed: [5]
inactive: all other assays above

N[C@@H](Cc1c[nH]c2ccccc12)C(=O)O
inactive: all assays above
